A549 tox: Nrf2 qHTS screen for inhibitors: counterscreen for cytotoxicity; A549 ARE-Fluc cells, CellTiter-Fluor viability, 18-24 h; Potency, µM (titrated, usually from 46 µM), most hits filed as inhibitors; 0.16% of 390,000 active; AID 504648, 2011
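A549 ARE_Fluc cells in 5% FBS OPTI-MEM were exposed to compounds in concentration-response for 18-24 h at 37 deg C. Viability was read by CellTiter-Fluor fluorescence (Ex 405/Em 525) after 30 min, before the luciferase read.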
Nrf2 ARE act: qHTS of Nrf2 Activators. AREc32 ARE-luciferase reporter (MCF7-derived line), luminescence, 24 h. Potency, µM (doses to about 46.1 µM), most hits filed as activators. 0.31% of 410,000 active; note: nearly all actives have a fitted effect of over 65% in size
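Quantitative high-throughput format: AREc32 reporter cells, 1000 per well, received compound by pin transfer and were incubated 24 hr at 37 deg C, 5% CO2, before Steady-Glo luminescence detection.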
IDH1 R132H inh: qHTS for Inhibitors of mutant isocitrate dehydrogenase 1 (IDH1): qHTS; Isocitrate dehydrogenase [NADP] cytoplasmic (Homo sapiens), O75874; IDH1-R132H enzyme, NADPH consumption, diaphorase/resazurin fluorescence; Potency, µM (titrated, usually from 76.6 µM), most hits filed as inhibitors; 0.093% of 390,000 active; AID 602179, 2012; note: nearly all actives have a fitted effect of over 65% in size
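IDH1-R132H (0.5 ug/mL) preincubated 30 min with compound, then NADPH (0.016 mM) and alpha-KG (2 mM) added; 80 min at RT, pH 7.5. Remaining NADPH coupled via diaphorase/resazurin to fluorescence (540/590 nm); concentration-response curves normalized to no-enzyme control.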
Nrf2 inh: Nrf2 qHTS screen for inhibitors | A549 ARE-Fluc reporter, luciferase luminescence, 18-24 h | Potency, µM (top dose mostly 46 µM), actives largely listed as inhibitors | 2.1% of 360,000 active; note: nearly all actives have a fitted effect of over 60% in size
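A549 ARE_Fluc cells, 5000/well, 5% FBS OPTI-MEM; compounds in dose-response, 18-24 h at 37 °C/5% CO2; CellTiter-Fluor viability read (Ex 405/Em 525), then BugLite luciferase luminescence = Nrf2 activity.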
ALOX12 inh: Primary qHTS assay for inhibitors of human arachidonate 12S-lipoxygenase (ALOX12): Round 2; Polyunsaturated fatty acid lipoxygenase ALOX12 (Homo sapiens), P18054; purified 12hLO, xylenol orange hydroperoxide absorbance; Potency, µM (highest dose often 108 µM), most hits filed as inhibitors; 1.1% of 580,000 active
Target sequence (P18054 whole entry, looked up): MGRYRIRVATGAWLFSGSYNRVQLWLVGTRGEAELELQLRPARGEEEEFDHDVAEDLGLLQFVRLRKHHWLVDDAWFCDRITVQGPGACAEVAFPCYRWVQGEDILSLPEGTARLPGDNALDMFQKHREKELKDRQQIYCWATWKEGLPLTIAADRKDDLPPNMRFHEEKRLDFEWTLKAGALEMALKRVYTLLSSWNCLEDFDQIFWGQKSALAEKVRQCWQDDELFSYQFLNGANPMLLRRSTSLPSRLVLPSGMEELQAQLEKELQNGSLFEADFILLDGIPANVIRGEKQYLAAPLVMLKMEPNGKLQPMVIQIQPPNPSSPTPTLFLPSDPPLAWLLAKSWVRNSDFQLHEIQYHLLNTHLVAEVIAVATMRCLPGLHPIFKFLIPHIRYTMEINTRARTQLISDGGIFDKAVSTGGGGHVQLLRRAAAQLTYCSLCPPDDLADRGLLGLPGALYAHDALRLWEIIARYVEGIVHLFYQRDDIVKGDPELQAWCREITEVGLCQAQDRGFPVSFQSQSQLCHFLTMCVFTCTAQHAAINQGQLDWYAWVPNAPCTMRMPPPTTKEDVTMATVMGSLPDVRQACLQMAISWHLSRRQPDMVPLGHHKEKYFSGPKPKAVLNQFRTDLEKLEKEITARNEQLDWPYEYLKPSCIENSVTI
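Purified human 12hLO (150 nM final) in 25 mM Hepes, 0.01% Triton X-100, pH 7.0 was preincubated 15 min at room temperature with compound. Then 40 uM arachidonic acid was added, 30 min. Hydroperoxide was read by Fe-XO absorbance ratio 573/405 nm.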
LDHA inh: qHTS assay for inhibitors of human lactate dehydrogenase | L-lactate dehydrogenase A chain (Homo sapiens), P00338 | purified LDHA, NADH/diaphorase-resazurin fluorescence; active compounds read low | activity change, % (values are at about 110 or 230 µM) | 0.15% of 480,000 active; in the data active = activity change below about -30%; inconclusive = mostly about -25% to -30%
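LDH5 2 nM; NADH 0.06 mM, pyruvate 0.2 mM; 200 mM Tris pH 7.4, EDTA, Tween-20; 5 min RT. Detection: diaphorase 0.133 mg/mL + resazurin 37 µM, fluorescence ex540/em590 at 0 and 20 min; normalized to enzyme-free and DMSO wells.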
Hits are given with their value; i = inactive; ? = inconclusive; nt = no result shown; [ ] = another dose, or the depositor's remark. An excerpt weighted towards active compounds, which were near 2.7% of everything screened. Unless noted, calls come from the whole dose curve; as a rule, active = well fitted curve in the direction sought with a large enough effect; inconclusive = small, poorly fitted or top-dose-only effect, or another doubt; inactive = no such curve, though single readings can be large; an effect the other way counts as inactive or inconclusive.

SMILES	A549 tox	Nrf2 ARE act	IDH1 R132H inh	Nrf2 inh	ALOX12 inh	LDHA inh
CO[C@@]12[C@@H]3N[C@@H]3CN1C1=C(C(=O)C(N)=C(C)C1=O)[C@@H]2COC(N)=O	?	i	i	10.3µM	i	i
O=C(Nc1ccc(OC(F)(F)F)cc1)c1[nH]ncc1[N+](=O)[O-]	?	?	i	7.3µM	i	i
CC(=O)Nc1ccc(S(=O)(=O)Nc2nc3ccccc3nc2Nc2cccc(Cl)c2)cc1	nt	nt	nt	nt	16µM	i
CCc1ccc(-c2csc(-c3nc(-c4ccc(C)cc4C)cs3)n2)cc1	nt	nt	nt	nt	i	i
CCC(=O)c1sc(Nc2ccc(C)cc2C)nc1N	nt	nt	nt	nt	?	i
Cc1cc(CNC(=O)COc2ccc(F)cc2F)c2ccccc2n1	i	i	i	16.4µM	i	i
CCOc1ccc(C(=S)NC2CCCCC2)cc1OCC	i	i	i	i	35.5µM	i
Cc1cc(C(C)(C)C)cc(C)c1CS(=O)Cc1ccccc1F (stereo not drawn)	nt	nt	nt	nt	i	i
CC1=NN(c2ccccc2)C(=O)/C1=C/C=C/C=C/N(C)C	10.3µM	i	i	?	?	i
Clc1cccc(Cl)c1CNCCN1CCCC1	nt	nt	nt	nt	?	i
C=C1[C@@H](O)[C@@H]2O[C@]3(CC[C@H](/C=C/[C@@H](C)[C@@H]4CC(C)=CC5(O[C@H](C[C@@](C)(O)C(=O)OC)CC[C@H]5O)O4)O3)CC[C@H]2O[C@@H]1[C@@H](O)C[C@H](C)[C@H]1OC2(CCCCO2)CC[C@H]1C (stereo partly drawn)	?	i	i	0.092µM	nt	i
Cc1ncc(CO)c(/C=N/NC(=O)c2cc3c(s2)CCCC3)c1O	i	i	i	23µM	i	i
Cc1ccc(OCC(=O)OCC(=O)c2ccc3c(c2)OCCO3)cc1	nt	nt	nt	nt	i	i
CCNC(=O)NC(=O)CSc1nnc(-c2ccccc2)c(-c2ccccc2)n1	nt	nt	nt	nt	?	i
CCC1CCCCN1C(=O)c1ccc([N+](=O)[O-])o1 (stereo not drawn)	i	20µM	i	i	i	i
CC(C)Cn1c(SCC(=O)NC(=O)NC2CCCC2)nc2ccccc21	?	i	i	18µM	i	i
Cc1cc(NC(=O)CS(=O)(=O)c2cn(Cc3cccc(Br)c3)c3ccccc23)no1	nt	i	nt	nt	i	i
N#Cc1cc2c([nH]c1=S)CCCC2	i	i	i	i	14µM	i
NC(=S)N/N=C/c1ccccc1[N+](=O)[O-]	i	i	i	?	35µM	i
Cc1ccc(OCCn2c(=S)[nH]c3ccccc32)c(C(C)C)c1	i	i	i	i	32µM	i
Nc1nc(SCc2ccc(Cl)cc2Cl)nc2nc3c(cc12)CCCC3	i	i	i	23µM	?	i
O=C(O)CCc1ccc(-c2ccc(Cl)cc2)o1	i	?	i	i	?	i
C[Si](C)(C)CN1CCN(CC(=O)Nc2ccccc2Cl)CC1	nt	nt	nt	nt	?	i
CCOC(=O)C(=Cc1ccc(-n2cncn2)cc1)C(=O)OCC	?	?	i	18µM	i	i
CC1CCN(C(=O)C(=O)N2CCN(c3nc(-c4ccco4)c4c(c3C#N)CCCC4)CC2)CC1	nt	nt	nt	nt	32µM	i
SMILES	A549 tox	Nrf2 ARE act	IDH1 R132H inh	Nrf2 inh	ALOX12 inh	LDHA inh
COCCN(CCOC)C(=O)c1c[nH]c2ccc(S(=O)(=O)N(C)c3ccc(F)cc3)cc2c1=O	i	i	i	i	i	i
OCC1OC(n2ccc3c(NO)ncnc32)C(O)C1O (stereo not drawn)	2.1µM	i	i	?	i	i
C=CCc1cccc(CNc2nc3ccccc3n2C)c1O	i	i	i	i	32µM	i
CC(=O)c1ccccc1OCC(=O)Nc1cccc(S(=O)(=O)N2CCCC2)c1	i	i	i	13µM	i	i
Cc1ccc(-c2nnc(SCC(=O)N/N=C/c3ccc(C)s3)n2-c2ccc(C)cc2)cc1	?	i[9.22 µM]	i	21µM	i	i
COc1ccc(C(C#N)=C2C=CC(=NO)C=C2)cc1	i	1.3µM	i	i	?	i
COc1cccc(NC(=O)c2oc3ccccc3c2NC(=O)C(C)(C)C)c1	i[1.84 µM]	i	i	9.2µM	i	i
NC(=S)N/N=C/c1ccc(-c2cc(Cl)cc(Cl)c2)o1	i	i	i	?	39.8µM	i
Cc1ccc(C2NC(=O)c3c(sc(C)c3C)N2)c(O)c1 (stereo not drawn)	i	i	i	i	40µM	i
CC(=O)Nc1cc[n+](C(C)C(=O)c2ccc(Cl)cc2)cc1 (stereo not drawn)	i	i	i	i	i	i
O=c1c(N2CCc3ccccc3C2)csc2ccc(Cl)cc12	i	i	i	nt	i	i
CC[n+]1c(/C=C(/C)SC)sc2ccccc21	?	i	i	?	?	i
O=C(NCC1OCCc2ccccc21)c1ccco1 (stereo not drawn)	i	11.2µM	i	?	?	i
COc1cc2c(cc1OC)C1=CC3(C(=O)Nc4c(C)cccc43)C(C#N)=C(N)N1CC2 (stereo not drawn)	nt	nt	nt	nt	?	i
C[S+](=O)([O-])N1CC2(CCN(Cc3ccccn3)CC2)Cc2ccccc21	nt	nt	nt	nt	i[6.33 µM]	nt
Cc1ccc(NC(=S)NC(NC(=O)c2ccccc2)C(Cl)(Cl)Cl)c(C)c1 (stereo not drawn)	?	i	i	21µM	?	i
COc1cccc(OC)c1C(=O)Nc1ccc(-c2nc3ccccc3o2)cc1	nt	nt	nt	nt	40µM	i
O=C(/C=C/c1cccc([N+](=O)[O-])c1)OCC(=O)c1ccc(OC(F)F)cc1OC(F)F	nt	nt	nt	nt	i	i
Clc1ccccc1CNC[C@H]1Cn2cc(-c3ccccc3)nc2CO1	nt	nt	nt	nt	i	nt
C/C(=N/Nc1ccccc1)c1ccc([N+](=O)[O-])cc1	nt	nt	nt	nt	1.58µM	i
Cc1ccc(OCCCCc2c(C)n[nH]c2C)c(C(C)(C)C)c1	nt	nt	nt	nt	35µM	i
CCOC(=O)C(C)Oc1ccc2c(C)c(CCC(C)C)c(=O)oc2c1 (stereo not drawn)	nt	nt	nt	nt	i	i
O=S(=O)(c1ccc(-c2csc(NCCc3ccccc3)n2)cc1)N1CCOCC1	nt	nt	nt	nt	?	i
CC1CC(C)(C)N(C(=O)CN2CCN(C)CC2)c2ccccc21 (stereo not drawn)	i	i	i	i	i	-34.8
Cc1cccc(C)c1NC(=S)NC(=O)c1cccc(Cl)c1	nt	?	nt	nt	31.6µM	i
Cc1ccc(S(=O)(=O)Nc2ccc(S(=O)(=O)Nc3ccccc3)cc2[N+](=O)[O-])cc1	nt	nt	nt	nt	25µM	i
Cc1ccccc1C(=O)NNC(=S)NC(=O)c1ccc(Cl)cc1Cl	?	i	i	23µM	?	i
